Drawing on PubChem BioAssay (NCATS), this text covers Potency for 25 compounds.

SMILES strings stand for the structures. Inconclusive results are not listed. A call without a number means that no potency is given here. Calls of active or inactive are those of the source. Calls follow the shape of the dose curve; as a rule, active = well fitted inhibition curve with a large enough effect; inconclusive = small, poorly fitted or top-dose-only effect; inactive = no such curve, though single readings can be large or run the other way.
Potency is read from the fitted curve at half-maximal effect.

The assay can be described thus: Primary fluorescence-based thiol-reactive (MSTI) qHTS assay for identification of artifact compounds. (AID 1845221). Also: nearly all actives have a fitted effect of over 65% in size. Particulars: MSTI thiol-reactivity probe, 1 h; series mostly up to 53.8 µM. An excerpt:
PI: Alexander Tropsha Ph.D.
UNC Eshelman School of Pharmacy
University of North Carolina, Chapel Hill, North Carolina
Hits from high-throughput screening (HTS) of chemical libraries are often false positives due to their interference with the assay detection technology. In response to this problem, we generated the largest publicly available library of chemical liabilities and developed a free webtool to predict HTS artifacts, both of which are described herein. More specifically, we generated, curated, and integrated HTS datasets for thiol reactivity, redox activity, and luciferase (firefly and nano) activity. Using these curated datasets, we developed and validated several Quantitative Structure-Interference Relationship (QSIR) models to predict nuisance behavior. […] These models were employed for virtual profiling of the National Center for Advancing Translational Science's (NCATS) in-house library, and 256 compounds for each assay were selected for the experimental validation of nuisance behavior. The BA for these external predictions ranged from 58 to 78% for compounds within the applicability domains of the models. […] The models developed in this study, along with aggregation models previously developed by our group (SCAM Detective) were implemented in "Liability Predictor," an online tool which may be used as part of chemical library design or for triaging HTS hits. Both the models and the curated datasets are publicly available at https://liability.mml.unc.edu/.
SEQUENCE No. (e.g., 1, 2, 3, etc.); […] (e.g., Cells, Incubation, Reagent, etc.); VALUE; DESCRIPTION.
1; Reagent; 4 uL; […].
2; Compounds and control; 16 nL; Kalypsis pin tool (Wako USA) equipped with a 1536-well pin head.
4; Detection; Fluorescence, ViewLux microplate reader, 525 nm excitation, 598 nm emission.
NOTES (numbers refer to Sequence numbers above)
1. Assays determining (E)-2-(4-mercaptostyryl)-1,3,3-trimethyl-3H-indol-1-ium (MSTI) reactivity were performed as previously described in the literature with modifications for the quick identification of compounds reacting with thiol. In brief, 4 uL of MSTI or positive control Acetyl-MSTI (final concentrations of 4 uM and 4 uM, respectively) in assay buffer (2% DMSO in 1X PBS pH 7.4) was dispensed into all wells of a 1536-well assay plate (solid-bottom black plate; Greiner Bio One, Monroe, NC).
2. A Wako Pin-tool (Wako Automation, Richmond, VA) was used to transfer 16 nL of compounds (consisting of 7-plates in qHTS format, final concentration range 18.3 nM to 114 uM) or control MLS001163887 (final concentration range 1.22 nM to 40 uM).
3. Plates were centrifuged (121xg, 15 seconds) and incubated for 1 hour at room temperature protected from light.
4. Samples were read for fluorescence (Ex/Em = 525(20)/598(25) nm) on a ViewLux CCD imager (PerkinElmer). Data were normalized to Acetyl-MSTI (0% activity) and MSTI (100% activity) and the resulting percent inhibition data were fitted to a 4-parameter Hill equation using NCATS in-house software.
(Quantitative high-throughput screening tests each substance at several concentrations.)
As for `CCNC(=O)C[C@@H]1N=C(c2ccc(Cl)cc2)c2cc(OC)ccc2-n2c(C)nnc21`, the Potency result is “inactive”.
On to `COC1=C[C@@H]2[C@@H]3Cc4ccc(OC)c(O)c4[C@]2(CCN3C)CC1=O`, for which the Potency result was “inactive”.
Turning to `CCOC(=O)Nc1ccc(NCc2ccc(F)cc2)cc1N`, the Potency was 1.19 µM (active).
Then `CN1CCN(c2ccc([N+](=O)[O-])c3no[n+]([O-])c23)CC1`, with 11.9 µM (active).
`CC(C)[C@]12O[C@H]1[C@@H]1O[C@]13[C@]1(O[C@H]1C[C@H]1C4=C(CC[C@@]13C)C(=O)OC4)[C@@H]2O`: the Potency result is “inactive”.
For `O=C(Oc1ccc([N+](=O)[O-])cc1)N1CCC(C(O)(c2ccc3c(c2)OCO3)c2ccc3c(c2)OCO3)CC1`, the Potency entry was “inactive”.
For `Cc1c(C(=O)Nc2cccc(C(F)(F)F)c2)cc(-c2ccccc2)n1CCCN1CCOCC1`, the Potency result is “inactive”.
Then `Cc1ccccc1-n1c(Cn2cnc3c(N)ncnc32)nc2cccc(C)c2c1=O`, with “inactive”; and `Cc1[nH]nc2ccc(-c3cncc(OC[C@@H](N)Cc4c[nH]c5ccccc45)c3)cc12`, with “inactive”; and `CC1(N2CCC(n3c([C@@H]4CCCNC4)nc4ccccc43)CC2)CCCCCCC1`, with “inactive”.
Then `CCNC(=O)CC1N=C(c2ccc(Cl)cc2)c2cc(OC)ccc2-n2c(C)nnc21` (stereo not given), with “inactive”; and `CC(=O)N(C)c1cccc(-c2ccnc3c(C(=O)c4cccs4)cnn23)c1`, with “inactive”.
With `C/C=C(/C)C(=O)O[C@H]1C(C)=C2[C@H]([C@@H]1OC(=O)CCCCCCC)[C@@](C)(OC(C)=O)C[C@H](OC(=O)CCC)[C@@]1(O)[C@H]2OC(=O)[C@@]1(C)O`, the Potency entry was “inactive”.
Then `CC(N[C@H]1C[C@H]1c1ccccc1)c1ccc2c(c1)OCCO2` (stereo not given in full), with “inactive”; and `CCN1CCN(C(=O)Cc2ccc(Nc3ncc(F)c(Nc4ccc(C(=O)Nc5ccccc5Cl)cc4)n3)cc2)CC1`, with “inactive”; and `CC(C)N(CCNC(=O)CN1CCCC1=O)C(C)C`, with “inactive”.
In the case of `CC(C)(C)NC[C@H](O)c1ccc(O)cc1Cl`, the Potency result is “inactive”.
Then `O=C(N[C@H]1CN2CCC1CC2)c1ccc(Cl)cc1`, with “inactive”; and `CCN(CC)C(=O)c1ccc(C2=CC3(CCNCC3)Oc3cccc(O)c32)cc1`, with “inactive”; and `O=C(N[C@@H](COc1ccc2[nH]c(=O)[nH]c2c1)c1ccccc1)c1cccn(Cc2ccc(F)c(F)c2)c1=O`, with “inactive”.
For the compound `Cc1ccccc1-n1c(Cn2ncc3c(N)ncnc32)nc2cccc(C)c2c1=O`, the Potency entry was “inactive”.
Then `S=C(NC1CCCCC1)N1CCC(c2cnc[nH]2)CC1`, with “inactive”; and `O=C(NCC1CCOCC1)c1cnc(Nc2ccc(Cl)cc2Cl)nc1C(F)(F)F`, with “inactive”.
Then `O=c1[nH]c2ccc(Cl)cc2c(N[C@@H]2CN3CCC2CC3)c1-c1nc2ccccc2[nH]1`, with “inactive”; and `O=C1C=CC[C@@H]2[C@H]3CCCN4CCC[C@@H](CN12)[C@@H]34`, with “inactive”.
